Assay outcomes: PubChem, several laboratories
CR mimetic SO = lowers age-related superoxide in aged yeast cells; S. cerevisiae aged cells, superoxide DHE fluorescence; hits give low values; superoxide response (% of plate mean), % at 10 µM; 330,000 tested, 0.18% active;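 active = superoxide response under a set limit, about three screen SD below normal, cut at about 65% in these data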;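 note: yeast aged for seven days with compound at 30 °C before DHE staining; 100% = average MFI of all compound-treated wells on the plate with controls excluded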
H9c2 protect = myocardial damage modulation in H9c2 cells. 360,000 tested, 0.63% active. protection from H2O2 cell death, % at 20 µM. H9c2 cardiomyocytes, H2O2 injury protection, ATPLite, 2 h;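 active = compounds giving at least 50% protection of heart cells from peroxide-induced death in the single-dose screen, raw or plate-pattern-corrected value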;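 note: 0% = DMSO wells with peroxide and 100% = DMSO wells without peroxide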
aDG glyco up = increases alpha dystroglycan glycosylation. Pro5-aDG cells, alpha-DG glycosylation AlphaScreen (IIH6); 0% Pro5, 100% B10-LARGE cell signal. activation, % at 10 µM. 360,000 tested, 0.22% active. AID 624168;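 active = activation of at least 8% versus controls, or a plate z-score of at least 8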;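 note: Pro5 are CHO cells carrying HIG-tagged alpha-DG that lacks glycosylation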
SUMO Mot1 rescue = SUMOylation pathway inhibition by Mot1-301 growth rescue | growth rescue, % at 18.8 µM | 320,000 tested, 1% active | S. cerevisiae Mot1-301 growth rescue, ATP luminescence, 38.5C; percent above DMSO median, 100 means doubled;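 active = every valid replicate shows activation above 250% relative to neutral control wells; inactive = the rest, any valid replicate at or below 250%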;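 note: OY570 slx delta 5 strain wells were the positive control but not used for scaling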
FAS TE block = blocks the thioesterase domain of human fatty acid synthase; P49327; recombinant FAS-TE, OMFH fluorogenic substrate, fluorescence endpoint; inhibition, % at 15 µM; 360,000 tested, 0.67% active;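 active = compounds whose normalised, plate-corrected inhibition of enzyme fluorescence in the single-dose primary screen is 50% or more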;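 note: 0% = DMSO with enzyme and 100% = substrate without enzyme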
MPTP inh = permeability transition pore inhibition. isolated mouse mitochondria, Ca2+ swelling absorbance, 30 min. inhibition, % at 10 µM. 360,000 tested, 1.4% active;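 active = inhibition of 50% or more, scaled per plate between neutral and stimulator controls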;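 note: 0% = DMSO wells given calcium and 100% = 1 mM EGTA wells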
FAS-TE inh conf = confirmation of human fatty acid synthase thioesterase inhibitors | shares compounds with FAS TE block | AID 624325 | inhibition, % at 15 µM | recombinant FAS-TE, OMFH fluorogenic substrate, fluorescence | 2,300 tested, 45% active;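 active = compounds inhibiting the enzyme by at least 50% at 15 µM in any one of the replicates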;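 note: 0% = enzyme with DMSO only and 100% = wells lacking enzyme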
* hit, by the source's call; . = no result given. A selection: hits, their analogues and other compounds. The true share with any hit is near 3.8%.

SMILES	CR mimetic SO	H9c2 protect	aDG glyco up	SUMO Mot1 rescue	FAS TE block	MPTP inh	FAS-TE inh conf
CCOc1ccc(C2C(C(=O)c3cccs3)=C(O)C(=O)N2CCN2CCOCC2)cc1 (stereo not given)	98	-2	0	-4	-1	0	.
Cc1cc(C(=O)OCC(=O)Nc2cccc([N+](=O)[O-])c2)c(C)o1	83	-6	0	7	66*	-2	62*
O=C1c2ccc(Cl)cc2S(=O)(=O)c2cccc(C(=O)N3CCN(c4ncc(Br)cn4)CC3)c21	103	1	0	-6	68*	0	9
CN(C)S(=O)(=O)c1cccc(NC(=O)c2cc([N+](=O)[O-])ccc2N2CCCCC2)c1	83	12	-1	-1	59*	-1	55*
CCCCC(=O)N/N=C/c1cc([N+](=O)[O-])ccc1N1CCOCC1	92	5	0	1	66*	-1	74*
COC(=O)[C@]1(Cc2ccccc2)N[C@H](CN(C)S(=O)(=O)c2ccc(C(C)(C)C)cc2)[C@@H]2C(=O)N(Cc3ccccc3)C(=O)[C@@H]21	112	-1	1	18	55*	0	22
O=C(NC(=S)N1CCN(C(c2ccccc2)c2ccccc2)CC1)c1ccc(S(=O)(=O)N2CCOCC2)cc1	106	8	0	5	56*	2	24
Cc1cccc(C2=NN(c3ccccc3)[C@@H](C(=O)N3CCOC3=O)[C@@H]2c2ccccc2)c1	96	-8	0	.	36	1	.
O=C(NCCCc1ccccc1)c1cc([N+](=O)[O-])ccc1Cl	98	-1	0	-11	84*	1	90*
CCOC(=O)C1(C)CCN1C(=O)c1ccccc1OC (stereo not given)	.	1	0	.	-8	-1	.
Cc1sc2ncnc(NCc3ccccc3)c2c1C	82	-22	6	9	11	29	.
N#C/C(C(=O)N1CCCCC1)=C1\Nc2ccccc2S1	101	-7	0	1	-8	1	.
Cc1ccc(-n2c(SCC(=O)c3c(N)n(C)c(=O)n(C)c3=O)nc3sc4c(c3c2=O)CCCC4)c(C)c1	92	-22	2	91	52*	0	3
Cc1ccc2nc(-c3ccccc3)cc(C(=O)N3CCN(S(=O)(=O)c4c(C)noc4C)CC3)c2c1	116	4	0	10	70*	0	19
COc1ccccc1N1CCN(C2C(=O)Nc3ccccc3-n3nnnc32)CC1 (stereo not given)	.	.	0	.	.	0	.
CCN(C(=O)COC(=O)c1ccccc1Nc1ccccc1)c1c(N)n(Cc2ccccc2)c(=O)[nH]c1=O	.	-1	0	.	77*	-3	4
O=C(COC(=O)c1ccccc1)NCc1cccs1	100	-2	0	209	-8	0	.
O=c1c2ccccc2c(C=Nc2cccc(S(=O)(=O)NC3=NCCCCC3)c2)c(O)n1Cc1ccccc1	84	1	0	-21	65*	3	5
O=C(Nc1ccc(F)cc1)N(Cc1cccs1)Cc1cc2cc3c(cc2[nH]c1=O)OCO3	117	20	0	11	55*	0	34
CCOC(=O)CCCNC(=O)CN1C(=O)NC(c2ccccc2)(c2ccccc2)C1=O	98	5	0	173	-1	0	.
CN(C)CCCNC(=O)CC1C[C@H](C(=O)N2CCOCC2)[C@@]2(CCC3CCCC3)c3[nH]c4ccccc4c3CCN2C1=O (stereo not given in full)	93	-23	0	-24	78*	-2	86*
CCCCC[C@@H]1[C@H]2[C@H]3C(=O)N(c4ccccc4)C(=O)[C@H]3CC(=O)[C@H]2[C@H](c2ccccc2)N1S(=O)(=O)c1ccc(C)cc1	.	1	0	.	59*	1	20
O=c1[nH]c(=S)[nH]c2c1C(c1ccc(Br)cc1)c1c([nH]c(=S)[nH]c1=O)O2	100	2	0	-22	0	0	.
O=C(CSc1ncnc2c1cnn2-c1ccccc1)NC1CCS(=O)(=O)C1 (stereo not given)	83	-4	0	9	64*	0	72*
CCOc1ccccc1NC(=O)C(c1ccccc1)N1CCN(C(=O)c2ccco2)CC1 (stereo not given)	96	-8	0	-11	12	0	.
SMILES	CR mimetic SO	H9c2 protect	aDG glyco up	SUMO Mot1 rescue	FAS TE block	MPTP inh	FAS-TE inh conf
COc1ccc(C(=O)NC(C)CCc2ccccc2)cc1[N+](=O)[O-] (stereo not given)	96	-6	0	9	51*	2	52*
CCN1C(=O)[C@H]2[C@@H](c3ccc(-c4ccccc4)c(OC)c3)N[C@@](Cc3ccccc3)(C(=O)OC)[C@H]2C1=O	105	19	0	-14	69*	2	36
CCS(=O)(=O)N1Cc2ccccc2CC1C(=O)Nc1nnc(SCc2c(Cl)cccc2Cl)s1 (stereo not given)	101	-6	0	-15	12	8	.
COc1ccc2nc(NC(=O)Nc3ccccc3)sc2c1	92	-38	0	53	2	4	.
COc1ccc(-c2cc(C(=O)NCC3CCCO3)c3ccccc3n2)c(OC)c1 (stereo not given)	89	5	0	6	-2	0	.
O=C(COC(=O)c1cc([N+](=O)[O-])ccc1N1CCOCC1)NCCc1ccccc1	93	4	0	5	78*	-1	66*
COc1ccc(NC(=O)c2cccc(Oc3ccc([N+](=O)[O-])cc3Cl)c2)cc1	109	-11	0	3	52*	38	9
Cc1ccc(C2CC(c3ccc(Br)cc3)=NN2C(=O)CSC2=NN3CCCC(=O)N=C3S2)cc1 (stereo not given)	92	-4	0	-3	54*	-1	10
C[C@@H]1CN([C@H](C)CO)C(=O)CCCn2nncc2CO[C@H]1CN(C)Cc1ccc(Cl)c(Cl)c1	.	2	0	.	-3	0	.
CSCCC(NC(=O)c1ccc(Cl)cc1)C(=O)OCC(C)=O (stereo not given)	85	13	0	-14	-3	0	.
CC(OC(=O)CCc1nc2ccccc2c(=O)[nH]1)C(=O)Nc1cccc(C(F)(F)F)c1 (stereo not given)	119	34	0	-4	-1	-1	.
